Only some compounds are listed: those with a hit (about 11% of all), similar ones and a draw of the others.
NPSR antagonist – blocks cAMP signaling of the human neuropeptide S receptor; AID 1461; CHO-NPSR cells, cAMP TR-FRET, antagonist mode; Potency, µM (titrated, usually from 38.3 µM), for inactives: at the highest dose activity change, negative = inhibition, usual class: inhibitors; actives 1% (n = 220,000); Q6W5P4; note: potency is the fitted concentration of half-maximal effect; nearly all actives have a fitted effect of over 50% in size
HPGD block – blocks human HPGD enzyme activity. P15428. purified HPGD, NADH fluorescence kinetic, PGE2 substrate. Potency, µM, for the others: top-dose activity change, negative = inhibition, actives largely listed as inhibitors. actives 4.3% (n = 150,000); active = well fitted inhibition curve with a large enough effect, not every such curve was filed as active; inconclusive = small, poorly fitted or top-dose-only effect, or another doubt; inactive = no such curve, though single readings can be large or run the other way; note: potency is the fitted concentration of half-maximal effect
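20 nM HPGD preincubated 15 min at room temperature with compound in 50 mM Tris-HCl pH 8, 0.01% Tween 20. Started with 1 mM NAD+ and 30 uM prostaglandin E2; NADH fluorescence (360/450 nm) read 5 times over 30-s intervals, last minus first.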
PNC assembly inh – perinucleolar compartment assembly inhibition; PC3M PTB-GFP, PNC prevalence imaging, 16 h; stronger effect = lower value; activity change (PNC), negative = inhibition, % at 10 µM; actives 3.1% (n = 140,000); AID 2417;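 active = readout at or below -70, meaning at least 70% loss of cells showing the perinucleolar compartment, a nuclear body marking cancer cells; inconclusive = readout between -30 and a set limit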;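 note: plate controls were DMSO wells for no effect and camptothecin positive control wells for full effect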
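PC3M cells stably expressing PTB-GFP, 750–1000 cells/well, treated 16 h at 37 °C with compound (23 nl of library stock), in duplicate. After paraformaldehyde fixation and Hoechst stain, imaged at 20x; PNC prevalence scored by image analysis.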
IMPase Li cell – membrane-permeable IMPase blocker, potentiated with lithium; CHO-M1 cells, IP1 TR-FRET (IP-One), carbachol + lithium; AID 1457; actives 0.35% (n = 210,000); Potency, µM (series often up to 59.4 µM), for the others: at the top dose activity, negative = IMPase inhibition, most hits filed as inhibitors;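 note: IP1 builds up when IMPase is blocked and the TR-FRET signal falls; potency is the fitted concentration of half-maximal effect; plate controls were basal vehicle for no effect and high inhibitor control for full effect; nearly all actives have a fitted effect of over 50% in size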
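Concentration–response in CHO-M1 cells, lithium-potentiated; 30 min at 37C. IP1 detected by competitive TR-FRET after 10 min lysis at RT. Hill-fitted AC50.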
ALDH1A1 inh – blocks purified human ALDH1A1 activity | actives 7.3% (n = 220,000) | Potency, µM (titrated, usually from 75.3 µM), without a hit: at the highest dose activity, negative = inhibition, hits mostly inhibitors | AID 1030 | P00352 | Purified ALDH1A1, NADH fluorescence, propionaldehyde substrate; active = well fitted inhibition curve with a large enough effect, not every such curve was filed as active; inconclusive = small, poorly fitted or top-dose-only effect, or another doubt; inactive = no such curve, though single readings can be large or run the other way;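 note: potency is the fitted concentration of half-maximal effect; plate controls were no enzyme wells and a reference inhibitor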
Target sequence (P00352 whole entry, looked up): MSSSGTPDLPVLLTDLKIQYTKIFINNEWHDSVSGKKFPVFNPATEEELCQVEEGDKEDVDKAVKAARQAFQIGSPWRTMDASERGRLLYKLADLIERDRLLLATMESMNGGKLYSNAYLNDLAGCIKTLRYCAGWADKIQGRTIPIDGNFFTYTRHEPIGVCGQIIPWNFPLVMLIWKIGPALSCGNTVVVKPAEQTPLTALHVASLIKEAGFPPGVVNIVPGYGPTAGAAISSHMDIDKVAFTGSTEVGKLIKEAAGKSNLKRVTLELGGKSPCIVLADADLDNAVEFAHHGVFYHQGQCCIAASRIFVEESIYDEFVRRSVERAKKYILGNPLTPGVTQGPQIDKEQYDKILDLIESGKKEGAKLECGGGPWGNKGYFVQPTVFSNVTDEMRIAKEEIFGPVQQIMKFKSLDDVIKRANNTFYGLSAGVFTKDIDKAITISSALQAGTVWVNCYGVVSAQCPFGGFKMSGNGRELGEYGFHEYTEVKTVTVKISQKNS
IMPase inh – membrane-permeable compound that blocks inositol monophosphatase | 120,000 tested, under 10 active | AID 901 | CHO-M1 cells, IP1 accumulation, HTRF TR-FRET ratio | inhibition (IP1 accumulation), % at 46.1 µM | P97697; active = well fitted curve in the direction sought with a large enough effect in the signal ratio, not every such curve was filed as active; inconclusive = small, poorly fitted or top-dose-only effect, or a change in a side signal; inactive = no such curve, though single readings can be large or run the other way; the % refers to the signal ratio;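 note: cells stimulated with carbachol in lithium chloride buffer; plate controls were DMSO basal wells for no effect and reference inhibitor wells for full effect; higher means more IMPase inhibition seen as more IP1 and lower FRET ratio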
Target sequence (P97697 whole entry, looked up): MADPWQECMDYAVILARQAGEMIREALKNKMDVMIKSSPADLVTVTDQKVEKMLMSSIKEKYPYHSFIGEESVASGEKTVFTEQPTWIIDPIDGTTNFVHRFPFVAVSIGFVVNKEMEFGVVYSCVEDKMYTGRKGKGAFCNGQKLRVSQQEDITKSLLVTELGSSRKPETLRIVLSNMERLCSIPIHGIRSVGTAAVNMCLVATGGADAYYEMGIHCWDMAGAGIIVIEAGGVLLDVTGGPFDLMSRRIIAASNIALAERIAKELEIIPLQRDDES
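The IP-One HTRF competitive assay in carbachol-stimulated CHO-M1 cells quantifies cellular IP1. Compounds spanned up to 46 uM final, and activity is expressed as AC50 from concentration-response fits of the ratio and donor data.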
The depositor's hits bear a star; [ ] = dose if it differs, or a comment. Unless noted, calls come from the whole dose curve; as a rule, active = well fitted curve in the direction sought with a large enough effect; inconclusive = small, poorly fitted or top-dose-only effect, or another doubt; inactive = no such curve, though single readings can be large; an effect the other way counts as inactive or inconclusive. Unless noted, % is set by controls: 0 for no effect and ±100 for the full control effect.

How did CC(C)NC(=O)CSc1nc(N)c(NC(=O)c2ccccc2F)c(=O)[nH]1 do in these assays?
NPSR antagonist: 4%; HPGD block: -3%; PNC assembly inh: -91*; IMPase Li cell: -9%; ALDH1A1 inh: -2%

How did COc1ccc(OCC(=O)Nc2ccc(C)c(S(=O)(=O)N(C)C)c2)cc1 do in these assays?
NPSR antagonist: -1%; IMPase Li cell: 1%; ALDH1A1 inh: 28µM*

What do the screens show for `CCOC(=O)C1=NN(C(=O)c2ccc(OC)cc2)C(O)(c2ccc(Cl)cc2)C1` (stereo not given)?
NPSR antagonist: -31%; HPGD block: -9%; PNC assembly inh: -18; IMPase Li cell: 5%; ALDH1A1 inh: 18µM*

How did CC(C)N1C(=O)/C(=C\c2nc3ccccc3c(=O)n2-c2ccccc2)c2ccccc21 do in these assays?
NPSR antagonist: -41%; HPGD block: -13%; PNC assembly inh: inconclusive; IMPase Li cell: 5%; ALDH1A1 inh: inconclusive

Results for Cc1cc(-c2nn(-c3ccccc3F)cc2CNCCc2cnc[nH]2)c(C)s1 ?
NPSR antagonist: 9%; IMPase Li cell: 9%; ALDH1A1 inh: 14µM*

Results for CN(Cc1nccn1C)C(=O)CC1C(=O)NCCN1Cc1ccccc1C(F)(F)F (stereo not given) ?
NPSR antagonist: -29%; IMPase Li cell: 0%; ALDH1A1 inh: -7%

Results for O=C(COc1ccccc1F)NCc1nc2ccccc2[nH]1 ?
NPSR antagonist: 16%; IMPase Li cell: 2%; ALDH1A1 inh: 6%

How did CC(=O)N1CCC[C@H]1C(=O)O do in these assays?
NPSR antagonist: 10%; IMPase Li cell: 2%; ALDH1A1 inh: -4%

How did CC(C)=NOC[C@@H](O)COCc1ccco1 do in these assays?
ALDH1A1 inh: -5%[13.5 µM]

How did CC1Cn2c(nnc2-c2cccc(Cl)c2)S1 (stereo not given) do in these assays?
NPSR antagonist: 6%[46.1 µM]; HPGD block: -29%; PNC assembly inh: -17; IMPase Li cell: 3%; ALDH1A1 inh: 7%; IMPase inh: -14

How did COc1cc(C=O)c([N+](=O)[O-])cc1OC do in these assays?
HPGD block: -20%; IMPase Li cell: 3%; ALDH1A1 inh: 11µM*

Results for Cn1c(=O)c([N+](=O)[O-])c(Cl)c2ccccc21 ?
NPSR antagonist: inconclusive; IMPase Li cell: 38%; ALDH1A1 inh: 18µM*

What do the screens show for `CN1C(=O)C(O)(CC(=O)c2ccc3c(c2)OCO3)c2ccccc21` (stereo not given)?
NPSR antagonist: -9%[46.1 µM]; HPGD block: -15%; PNC assembly inh: -18; IMPase Li cell: -1%[38.3 µM]; ALDH1A1 inh: 0%; IMPase inh: 0

How did O=S1(=O)CCC(NC(=S)N2CCOCC2)C1 (stereo not given) do in these assays?
NPSR antagonist: 17%; HPGD block: -7%; PNC assembly inh: -102*; IMPase Li cell: -8%; ALDH1A1 inh: -3%

How did CCc1ccc(C2=NN(c3ccc(S(N)(=O)=O)cc3)C(c3ccc(F)cc3)C2)cc1 (stereo not given) do in these assays?
NPSR antagonist: 10µM*; HPGD block: inconclusive; PNC assembly inh: 10; IMPase Li cell: -28%[38.3 µM]; ALDH1A1 inh: inconclusive; IMPase inh: inconclusive

What do the screens show for `COc1ccccc1NC(=O)CN1CC(=O)Nc2ccccc21`?
NPSR antagonist: -5%; IMPase Li cell: 9%; ALDH1A1 inh: 3.5µM*

What do the screens show for `CCCCCc1ccc(S(=O)(=O)Nc2cc(C)ccn2)cc1`?
NPSR antagonist: 1%

How did CCc1ccc(-c2cn3nc(C)c(C)nc3n2)cc1 do in these assays?
NPSR antagonist: -4%[46.1 µM]; HPGD block: -3%; PNC assembly inh: inconclusive; IMPase Li cell: 7%[38.3 µM]; ALDH1A1 inh: 2.8µM*; IMPase inh: -2

Results for COc1cccc(-n2nc(-c3ccnn3-c3ccccc3)c(=O)n(C)c2=O)c1 ?
NPSR antagonist: -17%[46.1 µM]; HPGD block: -10%; PNC assembly inh: 44; IMPase Li cell: 21%[38.3 µM]; ALDH1A1 inh: inconclusive; IMPase inh: 5

Results for O=C(NCc1ccco1)c1cccc2ccccc12 ?
NPSR antagonist: -15%[46.1 µM]; HPGD block: 14µM*; PNC assembly inh: -19; IMPase Li cell: -15%[38.3 µM]; ALDH1A1 inh: -7%; IMPase inh: -13

What do the screens show for `CC(=O)c1ccc(OCCOc2ccc(C#N)cc2)cc1`?
NPSR antagonist: 6%; ALDH1A1 inh: inconclusive

What do the screens show for `COc1cccc(-c2cncnc2NCc2ccccc2)c1`?
HPGD block: 14µM*; IMPase Li cell: 8%; ALDH1A1 inh: inconclusive

What do the screens show for `N#CN=C(N)c1ccccc1`?
NPSR antagonist: 1%[46.1 µM]; HPGD block: -12%; PNC assembly inh: -6; IMPase Li cell: 2%[38.3 µM]; ALDH1A1 inh: 4%; IMPase inh: -2

Results for CCOCCCNC(=O)C(NC(=O)c1ccc2c(c1)OCO2)c1ccc(OC)cc1 (stereo not given) ?
NPSR antagonist: -7%[46.1 µM]; PNC assembly inh: 8; ALDH1A1 inh: 2%; IMPase inh: 0

How did CC1Sc2ccc(C(=O)O)cc2NC1=O (stereo not given) do in these assays?
NPSR antagonist: 2%[46.1 µM]; HPGD block: -22%; PNC assembly inh: 38; IMPase Li cell: 16%[38.3 µM]; ALDH1A1 inh: 3%; IMPase inh: 0

What do the screens show for `COc1ccc(C(=O)/C=C/c2cc(OC)c(O)c(OC)c2)c(F)c1`?
NPSR antagonist: 4%; HPGD block: 14µM*; PNC assembly inh: 4; IMPase Li cell: -4%; ALDH1A1 inh: inconclusive

Results for CCOC(=O)C1=C(C)Nc2ncnn2C1c1ccc(N(C)C)cc1 (stereo not given) ?
NPSR antagonist: 1%[46.1 µM]; PNC assembly inh: 14; ALDH1A1 inh: 18µM*; IMPase inh: 14

How did CCn1nnnc1SCC(=O)Nc1cc(C)on1 do in these assays?
NPSR antagonist: 7%[46.1 µM]; HPGD block: 6%; PNC assembly inh: -2; IMPase Li cell: -4%; ALDH1A1 inh: -8%; IMPase inh: -9

Assay outcomes deposited in PubChem by National Center for Advancing Translational Sciences (NCATS).
